“And” between values parts separate entries of the source, which are not always exact repeats. Identical values can stand only once. The whole screen tested about 310,000 compounds, of which about 1,200 (0.39%) were called active. Only a sample is shown. Potency and affinity values are given separately. A number with no mark means an inactive call. The rule behind the calls is not given here.
Target: Large T antigen (Simian virus 40) (UniProt P03070)
Test: TAg ATPase/helicase activity blockers – biochemical (AID 1903)
Settings: SV40 large T antigen ATPase/helicase inhibition assay; at 20 µM; hits give high values

Large T antigen (Simian virus 40), sequence (P03070 whole entry, looked up): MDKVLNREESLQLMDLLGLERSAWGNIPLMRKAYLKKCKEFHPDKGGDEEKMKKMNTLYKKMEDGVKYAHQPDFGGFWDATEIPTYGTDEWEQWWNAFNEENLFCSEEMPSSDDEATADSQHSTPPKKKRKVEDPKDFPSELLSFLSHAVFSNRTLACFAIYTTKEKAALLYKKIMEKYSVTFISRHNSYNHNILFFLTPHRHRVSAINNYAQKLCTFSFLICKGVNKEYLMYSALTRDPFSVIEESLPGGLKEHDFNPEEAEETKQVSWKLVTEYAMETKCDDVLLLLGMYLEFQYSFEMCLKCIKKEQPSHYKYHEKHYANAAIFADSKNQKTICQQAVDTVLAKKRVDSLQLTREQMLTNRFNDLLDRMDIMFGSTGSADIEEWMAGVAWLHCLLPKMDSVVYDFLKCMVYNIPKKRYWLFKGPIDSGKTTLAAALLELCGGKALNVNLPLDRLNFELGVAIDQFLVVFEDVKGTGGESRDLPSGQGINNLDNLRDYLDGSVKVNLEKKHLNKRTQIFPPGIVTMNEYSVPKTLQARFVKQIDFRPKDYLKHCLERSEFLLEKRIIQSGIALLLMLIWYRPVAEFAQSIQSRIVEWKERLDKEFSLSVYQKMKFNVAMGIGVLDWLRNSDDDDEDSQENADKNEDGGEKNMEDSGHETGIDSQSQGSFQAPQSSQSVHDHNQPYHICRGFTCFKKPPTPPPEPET

How did the inhibition turn out when `CCOC(=O)N/N=C(/C)c1ccc(N2C(=O)C3CCCCC3C2=O)cc1` (centres undefined) was run?
The inhibition was 11.8%.

For `O=C(O)c1ccc(N(Cc2ccccc2)S(=O)(=O)c2ccccc2)cc1`, which inhibition is on record?
The inhibition was 1.43% and 0.12%.

Which inhibition does the source give for `CN(C[C@H](Cc1ccccc1)N(C[C@H](Cc1ccccc1)N(CCc1cc(C(F)(F)F)cc(C(F)(F)F)c1)N=O)N=O)N=O` here?
The inhibition was 0.235%.

Which inhibition does the source give for `CCC(=O)c1ccc(OCC(=O)OCC(=O)Nc2c(C)n(C)n(-c3ccccc3)c2=O)cc1` here?
The inhibition was 12.3%.

For `O=C(CN1CCN(c2ccc(F)cc2)CC1)Nc1ccc2c(c1)OCCO2`, which inhibition is on record?
The inhibition was 8.68%.

Which inhibition does the source give for `Cc1cc(C)cc(OCC(=O)OCC(=O)Nc2c(C)n(C)n(-c3ccccc3)c2=O)c1` here?
Its inhibition is 15.2%.

For `O=C(CN1CCN(c2ccccc2)CC1)Nc1ccc2c(c1)OCCO2`, which inhibition is on record?
Its inhibition is -0.06%.

With `Cc1c(NC(=O)CN2CCN(c3ccc(F)cc3)CC2)c(=O)n(-c2ccccc2)n1C` as the molecule, how does the inhibition read?
The inhibition was 6.05%.

How did the inhibition turn out when `N#Cc1ccsc1NC(=O)CN1CCN(c2ccccc2)CC1` was run?
The inhibition was 9.52%.

`COc1ccc(N2CCN(CC(=O)Nc3sccc3C#N)CC2)cc1` was tested. Which inhibition did it give?
The inhibition was 8.41%.

`Cc1c(NC(=O)CN2CCN(c3ccccc3)CC2)c(=O)n(-c2ccccc2)n1C` was tested. Which inhibition did it give?
Its inhibition is 3.86%.

How did the inhibition turn out when `CCOc1ccc(C2/C(=C(/O)c3ccc4c(c3)CC(C)O4)C(=O)C(=O)N2CCCn2ccnc2)cc1OCC` (centres undefined) was run?
The inhibition was 2.21%.

Which inhibition does the source give for `Cc1ccsc1/C=N/NC(=O)c1cccnc1` here?
The inhibition was 10.3%.

How did the inhibition turn out when `COc1cccc(N/C=C/C(=O)c2ccc(OC)c(OC)c2)c1` was run?
Its inhibition is 15.6%.

With `Cc1cc(NC(=O)c2ccc3c(c2)C(=O)N(C)C3=O)no1` as the molecule, how does the inhibition read?
The inhibition was 21.4%.

How did the inhibition turn out when `COc1ccccc1C(=O)Nc1cccc2c1CCCC2` was run?
The inhibition was 3.42%.

Which inhibition does the source give for `Cc1cc(CNC(=O)CCc2nnc(CCCc3ccccc3)o2)nn1C` here?
The inhibition was 23%.

`Cc1cccc(N(CC(=O)NCc2ccc3c(c2)OCO3)C(=O)CCC(=O)Nc2ccccn2)c1` was tested. Which inhibition did it give?
Its inhibition is 3.36%.

How did the inhibition turn out when `c1ccc(OCCOCCSc2ncccn2)cc1` was run?
Its inhibition is 3.66%.

`COc1cccc(-c2ccc3nnc(SCC(=O)N4CCOCC4)n3n2)c1` was tested. Which inhibition did it give?
Its inhibition is 8.56%.

How did the inhibition turn out when `COc1cc(OC)c(C(=O)OCC(=O)N2CCOCC2)cc1OC` was run?
The inhibition was -1.18%.

Which inhibition does the source give for `CC(=O)c1ccc(N2CCN(CC(=O)Nc3cc(C)on3)CC2)cc1` here?
Its inhibition is 11.5%.

With `COc1ccc(N2CCN(CC(=O)NC(=O)NC(C)(C)C)CC2)cc1` as the molecule, how does the inhibition read?
The inhibition was 22.3%.

With `COc1ccc(N2CCN(CC(=O)Nc3cc(C)on3)CC2)cc1` as the molecule, how does the inhibition read?
The inhibition was 12.3%.

How did the inhibition turn out when `CC(C)(C)NC(=O)NC(=O)CN1CCN(c2ccccc2)CC1` was run?
The inhibition was -1%.

Which inhibition does the source give for `CCCN(CC(=O)Nc1ccc(Cl)cc1Cl)Cc1cc(=O)n2ccsc2n1` here?
Its inhibition is -0.76%.

Which inhibition does the source give for `COc1ccc(C(=O)NCc2nnc(SCC(=O)Nc3nnc(C)s3)o2)cc1` here?
The inhibition was 11.2%.

How did the inhibition turn out when `Cc1ccc(S(=O)(=O)NCC(=O)N(CC(=O)NC2CCCC2)c2ccc3c(c2)OCCO3)cc1` was run?
Its inhibition is 6.71%.

Which inhibition does the source give for `CCOc1c(C)cnc2c1c(=O)n(Cc1c(F)cccc1Cl)c(=O)n2C` here?
The inhibition was 18.6%.

`COc1ccc(N2Nc3n[nH]c(N)c3N2)cc1` was tested. Which inhibition did it give?
Its inhibition is 34.9%.

With `CCOc1ccc(N2C(N)=NC(N)=NC2(C)C)cc1` as the molecule, how does the inhibition read?
Its inhibition is 2.99%.

With `COc1ccc(NC2=CC(c3ccc(OC)cc3)N(c3ccc(OC)cc3)C2=O)cc1` (centres undefined) as the molecule, how does the inhibition read?
Its inhibition is 11.9%.

How did the inhibition turn out when `Cc1cc(NS(=O)(=O)c2cccs2)no1` was run?
The inhibition was -2.38%.

`CC(=O)Nc1cccc(NC(=O)CSc2ncc(C(=O)Nc3ccccc3)c(=O)n2C)c1` was tested. Which inhibition did it give?
The inhibition was 19.6%.

With `Fc1ccccc1COc1ccc(Br)cc1CNCC1CCCO1` (centres undefined) as the molecule, how does the inhibition read?
The inhibition was 4.34%.

With `Cc1cccc(N2C(=O)c3ccc(Br)cc3C2=O)n1` as the molecule, how does the inhibition read?
Its inhibition is 8.73%.

With `Cc1cccc(N2C(=O)c3ccccc3C2=O)n1` as the molecule, how does the inhibition read?
The inhibition was 4.5%.

How did the inhibition turn out when `Cc1csc(NC(=O)c2cc(=O)[nH]c3ccccc23)n1` was run?
Its inhibition is 5.64%.

Which inhibition does the source give for `CN(C)S(=O)(=O)c1ccc(Cl)c(NC(=O)CN2CCNC(=O)C2)c1` here?
Its inhibition is 5.76%.

How did the inhibition turn out when `Cc1ccc(C)c(NC(=O)C(Sc2nc3ccccc3c(=O)n2CC(C)C)c2ccccc2)c1` (centres undefined) was run?
Its inhibition is 4.6%.

How did the inhibition turn out when `COc1ccc(C=O)cc1CN1C(=O)c2ccccc2C1=O` was run?
Its inhibition is 0.06%.

`COc1ccc(C)cc1CN1C(=O)c2ccccc2C1=O` was tested. Which inhibition did it give?
The inhibition was 2.66%.

How did the inhibition turn out when `COc1ccc(CN2CC(C(=O)N3CCOCC3)CC2=O)cc1` (centres undefined) was run?
Its inhibition is 13.7%.

Which inhibition does the source give for `Cc1c(NC(=O)c2ccc(-c3ccc([N+](=O)[O-])cc3Cl)o2)c(=O)n(-c2ccccc2)n1C` here?
The inhibition was 7.53%.

With `O=C(O)CN1C(=O)/C(=C/c2ccc(SCc3ccccc3)o2)SC1=S` as the molecule, how does the inhibition read?
Its inhibition is 12.4%.

For `CC1=NN2C(=N)/C(=C\c3ccc(SCc4ccccc4)o3)C(=O)N=C2S1`, which inhibition is on record?
The inhibition was 15.7%.

How did the inhibition turn out when `CCS(=O)(=O)C1=NN2C(=N)/C(=C\c3ccc(SCc4ccco4)o3)C(=O)N=C2S1` was run?
The inhibition was 59.6%.

For `N=C1/C(=C\c2ccc(SCc3ccccc3)o2)C(=O)N=C2SC=NN12`, which inhibition is on record?
The inhibition was -0.34%.

How did the inhibition turn out when `CCC1=NN2C(=N)/C(=C\c3ccc(SCc4ccco4)o3)C(=O)N=C2S1` was run?
Its inhibition is 0.38%.

Which inhibition does the source give for `O=C1NC(=S)S/C1=C/c1ccc(OC(=O)c2ccco2)cc1` here?
The inhibition was 12%.

With `Cc1ccc(-c2nnc(SC(C)C(=O)NCC3CCCO3)nc2-c2ccc(C)cc2)cc1` (centres undefined) as the molecule, how does the inhibition read?
Its inhibition is 7.01%.

How did the inhibition turn out when `Cn1c(=O)n(CCOc2ccc(Cl)cc2Cl)c2ccccc21` was run?
The inhibition was 24.1%.

For `O=C(COC(=O)c1ccccc1Oc1ccccc1)NC1CCS(=O)(=O)C1` (centres undefined), which inhibition is on record?
Its inhibition is 2.91%.

With `COc1ccc(C2c3sc(=O)[nH]c3SCC2C(N)=O)cc1` (centres undefined) as the molecule, how does the inhibition read?
The inhibition was 12.6%.

`CCCCOP(=O)(c1ccc(N(C)C)cc1)C(O)c1ccccc1F` (centres undefined) was tested. Which inhibition did it give?
Its inhibition is 0.81%.

How did the inhibition turn out when `O=C(CN(C(=O)CCC(=O)Nc1ccccn1)c1cccc(F)c1)NCc1ccc2c(c1)OCO2` was run?
Its inhibition is 5.37%.

How did the inhibition turn out when `CCCNC(=O)N[C@@H](CCSC)C(=O)OC` was run?
The inhibition was 1.19%.

`N#C/C(=C\c1ccccc1Cl)C(=O)NC(=O)Oc1ccccc1` was tested. Which inhibition did it give?
The inhibition was 23.3%.

For `CCCCCc1nc2c(c(=O)c3ccccc3n2C)c(=O)n1Cc1ccc(OC)cc1`, which inhibition is on record?
The inhibition was 6.54%.

Reference: PubChem BioAssay AID1903 (Southern Research Specialized Biocontainment Screening …, 2009)
